Compounds without any hit were thinned out: in the full panel of roughly 83,000, 20% have a hit.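 Single-concentration screen, 48 h exposure, 96-well plates. Endpoint: percent growth. Below 10 = active.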 The source made the active and inactive calls.
Tests used:
Assay in all cases: NCI-60 one-dose screen, 48 h (100 = growth as untreated, 0 = no growth, -100 = all killed)
[1] = test system: SR leukemia; settings: 10 µM unless noted
[2] = test system: RPMI-8226 leukemia; settings: 10 µM unless noted
[3] = test system: OVCAR-8 ovarian; settings: 10 µM unless noted
[4] = test system: OVCAR-5 ovarian; settings: 10 µM unless noted
[5] = test system: OVCAR-4 ovarian; settings: 10 µM unless noted
[6] = test system: SK-OV-3 ovarian; settings: 10 µM unless noted
[7] = test system: IGROV1 ovarian; settings: 10 µM unless noted
[8] = test system: OVCAR-3 ovarian; settings: 10 µM unless noted
[9] = test system: HS 578T breast; settings: 10 µM
[10] = test system: NCI/ADR-RES ovarian; settings: 10 µM unless noted
[11] = test system: T-47D breast; settings: 10 µM unless noted
[12] = test system: MDA-MB-435 melanoma; settings: 10 µM unless noted
[13] = test system: SW-620 colon; settings: 10 µM unless noted
[14] = test system: MCF7 breast; settings: 10 µM unless noted
[15] = test system: HCT-116 colon; settings: 10 µM unless noted
[16] = test system: HCC-2998 colon; settings: 10 µM unless noted
[17] = test system: KM12 colon; settings: 10 µM unless noted
[18] = test system: BT-549 breast; settings: 10 µM unless noted

Measured: growth

Cc1ccc(NC(=O)c2[nH]c(SCCN(C)C)nc2-c2ccc(F)cc2)cc1Nc1ccc2ncn(C)c(=O)c2c1
inactive: [2] 40.8% | [3] 70% | [4] 42.6% | [5] 70.8% | [6] 88.4% | [7] 39.8% | [8] 78.9% | [9] 60.6% | [10] 93.2% | [11] 76.8% | [12] 44.6% | [13] 51.8% | [14] 70% | [15] 21% | [16] 49.9% | [17] 49.6%
active: [1] -24.9%

Cc1cccc(C(=O)O)n1
active: [2] -8.6%
inactive: [1] 120% | [3] 74.4% | [4] 100% | [5] 101% | [6] 119% | [7] 72% | [8] 115% | [9] 118% | [10] 107% | [11] 106% | [12] 95.8% | [13] 103% | [14] 104% | [16] 98.7% | [17] 110%

COc1ccc(-c2nc(-c3cc(OC)cc(OC)c3)[nH]c2-c2ccc(OC)cc2)cc1
inactive: [1] 25.3% | [3] 58.1% | [4] 77.7% | [5] 59.7% | [6] 85.6% | [7] 71.7% | [8] 45.3% | [9] 81.5% | [10] 53.9% | [18] 51% | [12] 48.7% | [13] 73.6% | [14] 34.9% | [15] 40.8% | [16] 42.9% | [17] 46.5%
active: [2] -11.6%

COc1ccc(/C=c2\c(=O)n(-c3ccccc3)c3nn4c(n23)=NNC42CCCCC2)cc1
inactive: [1] 115% | [2] 107% | [3] 95.1% | [4] 113% | [5] 106% | [6] 95.5% | [7] 88.5% | [8] 95.9% | [9] 104% | [10] 99.4% | [18] 97.3% | [12] 110% | [13] 103% | [14] 96.6% | [15] 95.8% | [16] 107% | [17] 102%

O=C(NC1CC1)c1ccc(-c2nc3ccc4[nH]ncc4c3c3c2CCCC3)cc1
active: [6] -7.43% | [9] 4.47%
inactive: [1] 32.2% | [2] 50.5% | [3] 38.8% | [4] 75.2% | [5] 61.6% | [7] 22.7% | [8] 58% | [10] 72.1% | [18] 29.5% | [12] 11.5% | [13] 18.7% | [14] 38.6% | [15] 17% | [16] 51.1% | [17] 24.4%

O=[N+]([O-])c1cccc([I+]c2ccccc2)c1
inactive: [1] 16.6% | [2] 27.9% | [3] 35% | [4] 96.1% | [5] 58.4% | [6] 54.9% | [7] 31.5% | [8] 58.7% | [9] 49.6% | [10] 77.5% | [18] 63.3% | [12] 72.7% | [13] 40% | [14] 37.6% | [15] 47.7% | [16] 67.2% | [17] 60.5%

C#CC[C@@H]1C[C@]2(C)[C@H]3CC=C4[C@H]5CC(C)(C)CC[C@]5(C(=O)NCCCCN)CC[C@@]4(C)[C@]3(C)CC[C@H]2C(C)(C)[C@H]1OC(C)=O
inactive: [4] 21.7% | [5] 50.1% | [6] 116% | [7] 32.8% | [8] 49.3% | [9] 94.3% | [10] 81.7% | [18] 97.8%
active: [1] 0.939% | [2] -10.2% | [3] 3.77% | [12] -34.2% | [13] -23.9% | [14] 4.27% | [15] -31% | [16] 1.58% | [17] 6.43%

CC(=O)c1nn(-c2ccccc2)/c(=N\N=C\c2coc3ccc(F)cc3c2=O)s1
inactive: [1] 96.2% | [2] 91.9% | [3] 107% | [4] 110% | [5] 108% | [6] 98.9% | [7] 87.2% | [8] 111% | [9] 95.1% | [10] 104% | [18] 105% | [12] 103% | [13] 98.7% | [14] 90.3% | [15] 96% | [16] 111% | [17] 101%

CCCc1cc2c(cc1CN(Cc1cc3c(cc1CCC)OCO3)C(=N)OCC)OCO2
inactive: [1] 91.2% | [2] 55.2% | [3] 82.4% | [4] 98.9% | [5] 77.9% | [6] 92.7% | [7] 63.3% | [8] 69.1% | [9] 73.1% | [10] 91.2% | [18] 80.4% | [12] 103% | [13] 81% | [14] 86.5% | [15] 41.2% | [16] 90.5% | [17] 92.8%

CCc1ccc(Nc2ncnc3c2cnn3-c2cccc(Br)c2)cc1
inactive: [1] 108% | [2] 117% | [3] 93.3% | [4] 102% | [5] 105% | [6] 104% | [7] 113% | [8] 103% | [9] 103% | [10] 100% | [18] 95.8% | [12] 98% | [13] 99.6% | [14] 102% | [15] 96.1% | [16] 98.1% | [17] 106%

COc1ccc(/C=c2\c(=O)n(-c3ccccc3)c3nn4c(=O)c(=O)[nH]nc4n23)cc1
inactive: [1] 108% | [2] 110% | [3] 109% | [4] 146% | [5] 107% | [6] 113% | [7] 113% | [8] 115% | [9] 114% | [10] 106% | [18] 105% | [12] 112% | [13] 106% | [14] 102% | [15] 102% | [16] 108% | [17] 109%

O=[N+]([O-])c1cccc(N=C(Nc2cccc([N+](=O)[O-])c2)c2ccccc2)c1
inactive: [1] 70.4% | [2] 58.2% | [3] 93.4% | [4] 99.9% | [5] 84.7% | [6] 107% | [7] 84.4% | [8] 88.2% | [9] 97.9% | [10] 75.6% | [18] 82% | [12] 78.4% | [13] 101% | [14] 68.9% | [15] 58.1% | [16] 93.2% | [17] 84.2%

CC(COC(=O)c1ccccc1)N1CC2CCC(C1)O2 (centres undefined)
inactive: [1] 93.2% | [2] 99.1% | [3] 93.9% | [4] 101% | [5] 107% | [6] 96.1% | [7] 113% | [8] 104% | [9] 105% | [10] 111% | [18] 105% | [12] 98.1% | [13] 97.6% | [14] 102% | [15] 106% | [16] 110% | [17] 109%

Oc1ccc(-c2cnc(-c3ccccc3)[nH]2)c(O)c1
inactive: [1] 40.2% | [2] 38.7% | [3] 119% | [4] 116% | [5] 106% | [6] 113% | [7] 94.3% | [8] 107% | [9] 97.7% | [10] 113% | [11] 107% | [12] 110% | [13] 109% | [15] 78.6% | [16] 117% | [17] 102%

CCCCn1c(C)nc2cc(Nc3nc(Cl)nc4nc[nH]c34)ccc21
inactive: [1] 66.7% | [2] 65.4% | [3] 84.2% | [4] 80.6% | [5] 78.9% | [6] 80% | [7] 70.7% | [8] 91.6% | [9] 52.7% | [10] 94% | [18] 72.3% | [12] 90.1% | [13] 90.4% | [14] 75.4% | [15] 83.6% | [16] 102% | [17] 97.3%

COc1cc(C)cc2oc3oc(=O)c(-c4csc(-c5cc6ccccc6oc5=O)n4)cc3c(=O)c12
inactive: [1] 113% | [2] 109% | [3] 103% | [4] 109% | [5] 106% | [6] 120% | [7] 117% | [8] 116% | [9] 120% | [10] 105% | [18] 107% | [12] 105% | [13] 105% | [14] 101% | [15] 106% | [16] 106% | [17] 107%

C#CC[C@@H]1C[C@]2(C)[C@H]3CC[C@@H]4[C@H]5C(C(=C)C)CC[C@]5(C(=O)NCCCCCCCCN)CC[C@@]4(C)[C@]3(C)CC[C@H]2C(C)(C)[C@H]1OC(C)=O (some centres undefined)
inactive: [3] 91.3% | [4] 108% | [5] 45.9% | [6] 124% | [7] 85.7% | [8] 55.4% | [9] 109% | [10] 93.8% | [18] 97.5% | [12] 76.5% | [16] 91.1% | [17] 61.9%
active: [1] -16% | [2] 0.0796% | [13] -2.59% | [14] -18.9% | [15] -88.5%

O=C(Nc1ccccc1Cl)Oc1ccc2ccccc2c1
inactive: [1] 71.1% | [2] 97.8% | [3] 84.1% | [4] 89% | [5] 101% | [6] 93.5% | [7] 77.9% | [8] 96.6% | [9] 115% | [10] 101% | [18] 133% | [12] 105% | [13] 103% | [14] 84.4% | [15] 95.3% | [16] 95.1% | [17] 95.9%

Reference: PubChem BioAssay (NCI)
